From PubChem BioAssay
NIH3T3 tox – cytotoxic compounds in NIH 3T3 cells; NIH 3T3 viability, CellTiter-Glo ATP luminescence, 48-72 h; Potency, µM (titrated, usually from 96.7 µM), hits mostly inhibitors; actives 4.3% (n = 94,000); AID 1345082; also: nearly all actives have a fitted effect of over 55% in size
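Viability of NIH 3T3 cells after 48 or 72 hr compound treatment at 37 °C was assessed by CellTiter-Glo, with luminescence imaged following a 10 min room-temperature step.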
HEK cytotox – cytotoxic compounds in HEK 293 cells. actives 6.6% (n = 94,000). Potency, µM (series often up to 115 µM), hits mostly inhibitors. AID 1345083. HEK 293 viability, ATP luminescence (CellTiter-Glo), 48-72 h; also: nearly all actives have a fitted effect of over 60% in size
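Luminescence from cellular ATP, measured with CellTiter-Glo, indicates HEK 293 viability. Cells plated at 250 cells/well are treated with compound for 48 or 72 hr at 37 degree Celsius before reagent addition.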
FLuc inh-1 – Photinus pyralis luciferase inhibition | P08659 | purified P. pyralis luciferase, luminescence, biochemical | Potency, µM (top dose mostly 115 µM), hits mostly inhibitors | actives 2.5% (n = 76,000) | AID 1347043; also: nearly all actives have a fitted effect of over 65% in size
Target sequence (P08659 whole entry, looked up): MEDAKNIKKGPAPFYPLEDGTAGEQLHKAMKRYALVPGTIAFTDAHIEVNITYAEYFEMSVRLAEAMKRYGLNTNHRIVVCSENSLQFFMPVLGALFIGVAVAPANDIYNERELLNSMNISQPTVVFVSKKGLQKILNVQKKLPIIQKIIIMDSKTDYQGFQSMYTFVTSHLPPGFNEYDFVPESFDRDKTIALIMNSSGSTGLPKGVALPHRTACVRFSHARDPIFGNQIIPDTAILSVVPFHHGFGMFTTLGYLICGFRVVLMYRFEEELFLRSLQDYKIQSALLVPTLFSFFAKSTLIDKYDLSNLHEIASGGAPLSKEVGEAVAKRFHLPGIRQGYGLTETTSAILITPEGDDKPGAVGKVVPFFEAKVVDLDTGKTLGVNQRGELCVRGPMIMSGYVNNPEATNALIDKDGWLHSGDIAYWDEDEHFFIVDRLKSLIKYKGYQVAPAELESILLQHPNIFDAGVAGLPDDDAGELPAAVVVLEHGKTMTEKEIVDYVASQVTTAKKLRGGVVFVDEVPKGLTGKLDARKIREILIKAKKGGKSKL
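Luminescence read by CCD imaging after purified firefly luciferase (10nM final) was added to substrate buffer holding 10uM D-luciferin and 10uM ATP, pH 7.5, pre-dosed with compound.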
hNpr1 antagonist – antagonists of human natriuretic peptide receptor Npr1 | HEK293 hNpr1 GloSensor cGMP, ANP-stimulated luminescence | Potency, µM (series often up to 46.3 µM), hits mostly inhibitors | actives 1.6% (n = 76,000); calls by dose curve; also: nearly all actives have a fitted effect of over 60% in size
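HEK293 cells stably expressing human Npr1 and cGMP GloSensor pGS-40F, loaded 2 h with 2% GloSensor reagent, given compound 30 min at room temperature. Luminescence read before and 20 min after 0.1 nM hNppA.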
FLuc SDR -ATP – firefly luciferase binding stabilization, ATP absent | Potency, µM (series often up to 32.7 µM), hits mostly activators | actives 7.8% (n = 1,300) | Purified FLuc-C-HiBiT, Nano-Glo HiBiT luminescence, no ATP | shares compounds with FLuc inh-1; also: nearly all actives have a fitted effect of over 55% in size
FLuc SDR ATP – firefly luciferase binding stabilization, ATP added; shares compounds with FLuc inh-1; purified FLuc-C-HiBiT + ATP, HiBiT complementation luminescence; Potency, µM (highest dose often 32.7 µM), most hits filed as activators; actives 8.7% (n = 1,300);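 also: signal reports ligand binding via conformational change of the enzyme rather than luciferase catalysis; nearly all actives have a fitted effect of over 55% in size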
FLuc inh-2 – firefly luciferase enzyme inhibition; shares compounds with FLuc inh-1; purified FLuc-C-HiBiT enzyme, luciferin luminescence; Potency, µM (titrated, usually from 32.7 µM), most hits filed as inhibitors; actives 42% (n = 1,300); AID 1963320; also: nearly all actives have a fitted effect of over 70% in size
Of the large screens only hits and unclear results are named; the others gave an inactive call (follow-up assays come after a bar, where shown). Sampled rows, rich in hits. Any-hit rate of the full collection: about 11%. Unless noted, calls follow the shape of the dose curve; as a rule, active = well fitted curve in the direction sought with a large enough effect; inconclusive = small, poorly fitted or top-dose-only effect, or another doubt; inactive = no such curve, though single readings can be large; an effect the other way counts as inactive or inconclusive.

Cc1cc(-c2cc3c(cn2)CN(Cc2ccccc2O)CCN3)ccn1	NIH3T3 tox inconclusive, HEK cytotox inconclusive, FLuc inh-1 5.6µM, hNpr1 antagonist inconclusive | FLuc SDR -ATP inactive | FLuc SDR ATP inactive | FLuc inh-2 inconclusive
c1cncc(-c2cc(-c3cccc4cc[nH]c34)cn3cncc23)c1	NIH3T3 tox inconclusive, HEK cytotox inconclusive
O=C(NC1CCCC1)N1c2ccccc2CC1c1noc(C2CCOCC2)n1 (stereo unspecified)	HEK cytotox inconclusive, FLuc inh-1 5µM | FLuc SDR -ATP inactive | FLuc SDR ATP inactive | FLuc inh-2 inconclusive
CCCNC(=O)[C@@H]1Cc2cn(Cc3c(C)noc3C)c3cccc(c23)[C@H](CC(C)C)N1	NIH3T3 tox 70.8µM, HEK cytotox 25.1µM
COc1ccc(-c2ccc(C(=O)NCCc3ccc(F)cc3)cc2)nn1	none (no result: FLuc inh-1, hNpr1 antagonist)
CCN1Cc2cc(F)ccc2N(CC(O)COc2ccccc2)CCC1=O (stereo unspecified)	HEK cytotox inconclusive (no result: FLuc inh-1, hNpr1 antagonist)
Cc1nc([C@H]2CCN(Cc3ccc(C)c(C)c3)C[C@H]2NC(=O)C2CCOCC2)n[nH]1	NIH3T3 tox inconclusive (no result: FLuc inh-1, hNpr1 antagonist)
COc1ccc(-c2[nH]nc3ncc(-c4ccc(CO)cc4)nc23)cc1F	NIH3T3 tox 28.2µM, HEK cytotox 35.5µM
CC(C)(C)CC(=O)N1CCN(c2nc(-c3ccccc3)nc3c2CCC3)CC1	none
COCC(=O)Nc1ccc(-c2noc([C@@H]3CCCN3C)n2)cn1	FLuc inh-1 inconclusive
Cc1ccc(Cn2cccc2-c2nc(-c3ccc(F)cc3)no2)cc1	FLuc inh-1 inconclusive
O=C(Nc1ncc(-c2ccccc2)c2c1OCC2)c1ccccc1	NIH3T3 tox inconclusive, HEK cytotox inconclusive, FLuc inh-1 5.6µM | FLuc SDR -ATP inactive | FLuc SDR ATP inactive | FLuc inh-2 inconclusive
Fc1ccc(-n2ncc3c(N4CCC(Cc5ccccc5)CC4)ncnc32)cc1	none (no result: NIH3T3 tox, HEK cytotox, FLuc inh-1, hNpr1 antagonist) | FLuc SDR -ATP inactive | FLuc SDR ATP inactive | FLuc inh-2 inactive
Cc1cc(-c2cc3c(cn2)CN(Cc2cnc[nH]2)CCN3)ccn1	none (no result: NIH3T3 tox, HEK cytotox, FLuc inh-1, hNpr1 antagonist) | FLuc SDR -ATP inactive | FLuc SDR ATP inactive | FLuc inh-2 18µM
COc1cccc(OC)c1C(=O)Nc1ccc2c(c1)CN(Cc1ccccc1F)C(=O)C(C)O2 (stereo unspecified)	HEK cytotox inconclusive
O=C1CC2(CCN(C(=O)C3CCCN3C(=O)Cc3ccc(F)cc3)CC2)Oc2ccccc2N1 (stereo unspecified)	none (no result: FLuc inh-1, hNpr1 antagonist)
COc1ccccc1-c1ccc2c(n1)CN(Cc1csc(C)n1)C(=O)CO2	NIH3T3 tox 45µM
COCCNc1ncc(-c2cccc(NC(C)=O)c2)c2c1OCC2	NIH3T3 tox inconclusive, HEK cytotox inconclusive, FLuc inh-1 6.3µM, hNpr1 antagonist inconclusive | FLuc SDR -ATP inactive | FLuc SDR ATP inconclusive | FLuc inh-2 inconclusive
NC1(C(=O)NCc2nc(-c3cccc(F)c3)c(-c3ccccn3)[nH]2)CCC1	none
Cc1cc(C)c(CNC(=O)c2cc(-c3ccccc3C)cc3c2OCCN3C(C)C)c(=O)[nH]1	NIH3T3 tox inconclusive, HEK cytotox inconclusive
C[S+](=O)([O-])c1ccc(-c2cc(C(=O)N3CCC(C#N)CC3)nn3cccc23)cc1	HEK cytotox inconclusive (no result: FLuc inh-1, hNpr1 antagonist)
